Laboratory results published in PubChem BioAssay (NCATS).
Inconclusive results are not listed. Entries that show only a call come without a potency. Active and inactive are the calls of the source. Unless noted, calls come from the whole dose curve; as a rule, active = well fitted curve in the direction sought with a large enough effect; inconclusive = small, poorly fitted or top-dose-only effect, or another doubt; inactive = no such curve, though single readings can be large; an effect the other way counts as inactive or inconclusive.

Experiments:
[1] = target: Cytochrome P450 1A2 (Homo sapiens) (UniProt P05177); assay: p450-cyp1a2 (AID 410; calls by dose curve; note: potency is the fitted concentration of half-maximal effect)
Summary of the method: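 20nM CYP1A2, 100uM Luciferin-ME (=Km), 100mM KPO4; cpd 10 min RT; +NADPH regen, 60 min RT; stop/detect 20 min; luminescence. Normalized to furafylline 57 uM = full inhibition.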

[2] = target: Glucocorticoid receptor (Homo sapiens) (UniProt P04150); assay: GR-GFP Redistribution (AID 450;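 active = compounds whose dose series gives a full or clear partial fitted curve of increased nuclear translocation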; note: potency is the fitted concentration of half-maximal effect)
[3] = target: Glucocorticoid receptor (Homo sapiens) (UniProt P04150); assay: GR-EFC Redistribution (AID 451; calls by dose curve; note: potency is the fitted concentration of half-maximal effect); details: CHO-K1 GR-EFC translocation, beta-gal luminescence, 2 h
Summary of the method: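 Translocation of GR-ED fusion to nuclear EA restores b-gal, read by luminescence after 1 h room-temperature detection. Engineered CHO-K1 biosensor cells, 1,000/well, exposed 2 h at 37 C to titrations up to 46 uM final.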

[4] = target: Mitogen-activated protein kinase 10 (Mus musculus) (UniProt Q61831); assay: JNK3 AlphaScreen Assay (AID 530; active = well fitted curve in either direction with a large enough effect, not every such curve was filed as active;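 note: kinase came from lysate of stimulated human HepG2 cells; signal reports phosphorylation of biotinylated GST-cJun 1-79 at Ser73 with 10 µM ATP; series mostly up to about 57 µM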)
Summary of the method: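 Kinase buffer: 20 mM Tris-HCl pH 7.6, 10 mM MgCl2, 1 mM DTT, 0.1 mM Na3VO4, 0.01% Tween-20; ATP 10 uM. Substrate biotin-GST-cJun(1-79), enzyme from activated HepG2 lysates. Detection by Ser73 phospho-antibody AlphaScreen.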

[5] = target: 3',5'-cyclic-AMP phosphodiesterase 4B (Homo sapiens) (UniProt Q07343); assay: qHTS Assay for Inhibitors of PDE-IV (AID 607; active = well fitted activation curve with a large enough effect in the main read-out, with a control signal flat, not every such curve was filed as active)
Summary of the method: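 ACTOne HEK293 cells carry a modified cAMP-gated CNG channel and express endogenous PDE4; plated 1000 cells/well, compounds up to 22.9 uM final. Membrane-potential dye fluorescence (ex 535/em 590) was read; parental cells received 10 uM forskolin + 100 uM RO 20-1724.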

[6] = target: Cytochrome P450 2C9 (Homo sapiens) (UniProt P11712); assay: qHTS Assay for Inhibitors and Substrates of Cytochrome P450 2C9 (AID 883); note: nearly all actives have a fitted effect of over 60% in size; note: potency is the fitted concentration of half-maximal effect
Summary of the method: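 Turnover of Luciferin-H (100uM, KM) by 10nM human CYP2C9 was measured over 60 min at 37C with NADPH regeneration; inhibitors and some substrates reduce luminescence. Data normalized to sulphaphenazole 57uM.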

[7] = target: Cytochrome P450 2D6 (Homo sapiens) (UniProt P10635); assay: qHTS Assay for Inhibitors and Substrates of Cytochrome P450 2D6 (AID 891); note: nearly all actives have a fitted effect of over 60% in size; note: potency is the fitted concentration of half-maximal effect
Summary of the method: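 Luminescent read-out of luciferin formed by 5 nM human CYP2D6 demethylating 30 uM Luciferin-ME EGE (Km level) over 60 min at room temperature after NADPH regeneration addition. Data normalized to full inhibition by 1.43 uM quinidine.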

[8] = target: Cytochrome P450 2C19 (Homo sapiens) (UniProt P33261); assay: qHTS Assay for Inhibitors and Substrates of Cytochrome P450 2C19 (AID 899); note: nearly all actives have a fitted effect of over 60% in size; note: potency is the fitted concentration of half-maximal effect
Summary of the method: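 Reactions contain 5nM enzyme, 10uM Luciferin-H EGE (KM) and 50mM KPO4; compound preincubates 10 min at 37C, NADPH regeneration starts turnover for 60 min. Luminescence after detection reagent gives activity.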

[9] = target: Cytochrome P450 3A4 (Homo sapiens) (UniProt P08684); assay: qHTS Assay for Inhibitors and Substrates of Cytochrome P450 3A4 (AID 884); note: potency is the fitted concentration of half-maximal effect; nearly all actives have a fitted effect of over 50% in size
Summary of the method: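 Luminescent readout of luciferin produced by CYP3A4 (20 nM) dealkylation of Luciferin-PPXE, 25 uM (its KM). NADPH-driven reaction ran 60 min at RT after 10 min compound preincubation; data scaled to 57 uM ketoconazole as 100% inhibition.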

[10] = target: Cytochrome P450 3A4 (Homo sapiens) (UniProt P08684); assay: qHTS Assay for Activators of Cytochrome P450 3A4 (AID 885); note: nearly all actives have a fitted effect of over 65% in size
Summary of the method: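 CYP3A4 activity: Luciferin-PPXE O-dealkylation, 25uM substrate, 200mM KPO4, RT throughout. Read-out is luciferase luminescence; higher values reflect activation.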

[11] = target: DNA dC->dU-editing enzyme APOBEC-3G (Homo sapiens) (UniProt Q9HC16); assay: qHTS for inhibitors of Vif-A3G interactions: Validation (AID 588379)
Summary of the method: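 Yellow fluorescence (Ex 488, Em 500-530) of Vif-coexpressing HeLa A3G-eYFP cells, scanned by Acumen cytometer, reports blocked A3G degradation. Cells plated at 700/well overnight at 37 deg C before compound addition, then a further overnight compound incubation at 37 deg C.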

Glucocorticoid receptor (Homo sapiens), sequence (P04150 whole entry, looked up, the tested form may be a part): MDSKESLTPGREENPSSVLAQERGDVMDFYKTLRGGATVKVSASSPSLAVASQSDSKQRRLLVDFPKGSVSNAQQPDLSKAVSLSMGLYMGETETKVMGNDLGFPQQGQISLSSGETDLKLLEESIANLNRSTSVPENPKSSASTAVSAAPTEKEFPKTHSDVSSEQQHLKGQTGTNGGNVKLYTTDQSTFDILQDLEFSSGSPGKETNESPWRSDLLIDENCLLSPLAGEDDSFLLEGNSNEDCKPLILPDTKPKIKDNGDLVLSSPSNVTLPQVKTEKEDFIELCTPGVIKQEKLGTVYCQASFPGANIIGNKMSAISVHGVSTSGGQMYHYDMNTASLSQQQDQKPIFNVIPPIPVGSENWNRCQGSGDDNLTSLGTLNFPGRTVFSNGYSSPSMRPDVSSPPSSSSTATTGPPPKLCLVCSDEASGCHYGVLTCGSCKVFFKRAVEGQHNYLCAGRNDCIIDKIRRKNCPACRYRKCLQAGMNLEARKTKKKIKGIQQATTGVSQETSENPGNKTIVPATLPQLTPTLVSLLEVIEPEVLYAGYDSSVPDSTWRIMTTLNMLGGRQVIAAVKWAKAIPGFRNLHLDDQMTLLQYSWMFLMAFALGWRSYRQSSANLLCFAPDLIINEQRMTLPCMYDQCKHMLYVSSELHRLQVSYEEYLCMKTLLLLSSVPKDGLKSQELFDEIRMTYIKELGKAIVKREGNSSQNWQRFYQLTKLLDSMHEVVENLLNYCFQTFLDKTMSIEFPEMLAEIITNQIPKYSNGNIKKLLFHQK
Cytochrome P450 3A4 (Homo sapiens), sequence (P08684 whole entry, looked up): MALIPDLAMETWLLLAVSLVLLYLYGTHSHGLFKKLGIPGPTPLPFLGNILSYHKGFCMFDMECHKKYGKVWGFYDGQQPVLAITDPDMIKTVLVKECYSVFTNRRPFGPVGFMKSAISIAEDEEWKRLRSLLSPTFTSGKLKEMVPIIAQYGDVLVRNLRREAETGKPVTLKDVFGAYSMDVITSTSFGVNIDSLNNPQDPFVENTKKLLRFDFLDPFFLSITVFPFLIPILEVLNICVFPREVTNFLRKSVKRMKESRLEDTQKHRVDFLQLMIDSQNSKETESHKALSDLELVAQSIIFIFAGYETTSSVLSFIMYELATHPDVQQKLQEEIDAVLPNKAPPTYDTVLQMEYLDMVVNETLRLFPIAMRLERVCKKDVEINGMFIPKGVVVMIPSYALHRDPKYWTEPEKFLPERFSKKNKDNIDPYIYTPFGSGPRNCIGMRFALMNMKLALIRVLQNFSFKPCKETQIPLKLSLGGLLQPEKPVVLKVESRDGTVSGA
Cytochrome P450 1A2 (Homo sapiens), sequence (P05177 whole entry, looked up): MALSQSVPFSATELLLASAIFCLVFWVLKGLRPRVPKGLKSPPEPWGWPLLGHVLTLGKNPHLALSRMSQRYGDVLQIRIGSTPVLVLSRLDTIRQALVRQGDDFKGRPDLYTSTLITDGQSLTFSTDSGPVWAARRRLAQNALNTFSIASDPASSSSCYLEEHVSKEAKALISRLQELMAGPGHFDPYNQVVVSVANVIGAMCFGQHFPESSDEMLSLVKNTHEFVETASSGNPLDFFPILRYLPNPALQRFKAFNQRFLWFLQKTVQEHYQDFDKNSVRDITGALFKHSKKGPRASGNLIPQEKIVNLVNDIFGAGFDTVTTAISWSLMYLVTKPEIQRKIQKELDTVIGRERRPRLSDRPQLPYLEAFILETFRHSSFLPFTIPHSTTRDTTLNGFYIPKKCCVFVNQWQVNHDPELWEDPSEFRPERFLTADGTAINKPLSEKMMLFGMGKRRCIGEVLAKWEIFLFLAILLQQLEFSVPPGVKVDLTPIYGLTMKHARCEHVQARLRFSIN
Cytochrome P450 2D6 (Homo sapiens), sequence (P10635 whole entry, looked up): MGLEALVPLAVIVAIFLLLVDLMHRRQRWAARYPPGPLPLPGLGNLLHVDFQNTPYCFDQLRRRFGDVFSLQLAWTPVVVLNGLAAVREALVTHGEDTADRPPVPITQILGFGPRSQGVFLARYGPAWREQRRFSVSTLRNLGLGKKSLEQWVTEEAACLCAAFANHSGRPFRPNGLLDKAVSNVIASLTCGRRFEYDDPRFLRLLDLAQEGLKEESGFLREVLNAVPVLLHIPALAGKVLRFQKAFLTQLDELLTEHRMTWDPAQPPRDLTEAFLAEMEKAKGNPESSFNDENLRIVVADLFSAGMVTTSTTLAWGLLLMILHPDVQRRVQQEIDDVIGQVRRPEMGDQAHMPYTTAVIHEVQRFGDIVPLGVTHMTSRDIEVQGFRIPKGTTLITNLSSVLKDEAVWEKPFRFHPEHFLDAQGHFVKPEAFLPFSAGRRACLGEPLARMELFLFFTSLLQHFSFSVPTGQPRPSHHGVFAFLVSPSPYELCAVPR
3',5'-cyclic-AMP phosphodiesterase 4B (Homo sapiens), sequence (Q07343 whole entry, looked up): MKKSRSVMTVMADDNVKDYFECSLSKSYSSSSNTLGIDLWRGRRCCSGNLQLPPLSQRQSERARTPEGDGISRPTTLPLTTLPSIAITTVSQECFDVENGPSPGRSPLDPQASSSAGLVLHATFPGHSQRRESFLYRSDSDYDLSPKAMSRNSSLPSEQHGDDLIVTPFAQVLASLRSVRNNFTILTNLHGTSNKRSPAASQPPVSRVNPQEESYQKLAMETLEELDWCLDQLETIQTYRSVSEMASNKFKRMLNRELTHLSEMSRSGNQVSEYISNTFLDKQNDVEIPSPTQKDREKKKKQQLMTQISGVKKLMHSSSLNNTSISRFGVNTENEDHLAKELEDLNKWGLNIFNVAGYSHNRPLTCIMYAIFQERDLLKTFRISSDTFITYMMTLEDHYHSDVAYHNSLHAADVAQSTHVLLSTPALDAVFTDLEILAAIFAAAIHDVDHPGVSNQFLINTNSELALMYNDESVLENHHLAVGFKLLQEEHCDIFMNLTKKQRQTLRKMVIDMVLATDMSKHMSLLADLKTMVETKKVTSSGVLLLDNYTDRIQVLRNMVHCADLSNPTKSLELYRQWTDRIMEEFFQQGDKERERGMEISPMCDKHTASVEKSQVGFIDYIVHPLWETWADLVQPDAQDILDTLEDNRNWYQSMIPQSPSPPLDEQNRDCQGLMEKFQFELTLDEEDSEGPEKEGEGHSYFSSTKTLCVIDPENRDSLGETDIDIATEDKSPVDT
Cytochrome P450 2C19 (Homo sapiens), sequence (P33261 whole entry, looked up): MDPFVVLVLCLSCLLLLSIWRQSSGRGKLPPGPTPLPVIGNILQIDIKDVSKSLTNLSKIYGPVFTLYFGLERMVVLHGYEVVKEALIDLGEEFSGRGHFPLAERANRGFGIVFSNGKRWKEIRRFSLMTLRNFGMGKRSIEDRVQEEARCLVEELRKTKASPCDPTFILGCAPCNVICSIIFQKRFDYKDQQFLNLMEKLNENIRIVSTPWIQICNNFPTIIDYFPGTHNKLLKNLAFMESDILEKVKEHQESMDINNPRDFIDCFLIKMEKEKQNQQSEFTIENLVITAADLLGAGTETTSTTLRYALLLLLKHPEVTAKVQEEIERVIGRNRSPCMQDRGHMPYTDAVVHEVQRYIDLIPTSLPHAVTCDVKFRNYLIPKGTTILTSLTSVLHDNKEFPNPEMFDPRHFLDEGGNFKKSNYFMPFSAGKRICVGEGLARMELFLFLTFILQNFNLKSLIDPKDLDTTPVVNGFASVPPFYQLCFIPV
Cytochrome P450 2C9 (Homo sapiens), sequence (P11712 whole entry, looked up): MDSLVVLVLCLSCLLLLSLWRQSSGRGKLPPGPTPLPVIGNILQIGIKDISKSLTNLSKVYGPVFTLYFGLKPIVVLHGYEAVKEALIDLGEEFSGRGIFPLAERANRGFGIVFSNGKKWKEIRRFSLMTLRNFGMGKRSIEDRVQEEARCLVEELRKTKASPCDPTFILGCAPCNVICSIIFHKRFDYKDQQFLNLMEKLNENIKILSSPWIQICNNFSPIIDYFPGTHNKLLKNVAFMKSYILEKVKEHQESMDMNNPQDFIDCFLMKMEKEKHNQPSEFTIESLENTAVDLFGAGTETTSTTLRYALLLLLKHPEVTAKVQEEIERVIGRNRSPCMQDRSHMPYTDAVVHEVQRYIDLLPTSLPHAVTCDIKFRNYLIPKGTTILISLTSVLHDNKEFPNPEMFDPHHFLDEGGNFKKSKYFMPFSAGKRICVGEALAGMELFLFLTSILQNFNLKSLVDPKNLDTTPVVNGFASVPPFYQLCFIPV
DNA dC->dU-editing enzyme APOBEC-3G (Homo sapiens), sequence (Q9HC16 whole entry, looked up): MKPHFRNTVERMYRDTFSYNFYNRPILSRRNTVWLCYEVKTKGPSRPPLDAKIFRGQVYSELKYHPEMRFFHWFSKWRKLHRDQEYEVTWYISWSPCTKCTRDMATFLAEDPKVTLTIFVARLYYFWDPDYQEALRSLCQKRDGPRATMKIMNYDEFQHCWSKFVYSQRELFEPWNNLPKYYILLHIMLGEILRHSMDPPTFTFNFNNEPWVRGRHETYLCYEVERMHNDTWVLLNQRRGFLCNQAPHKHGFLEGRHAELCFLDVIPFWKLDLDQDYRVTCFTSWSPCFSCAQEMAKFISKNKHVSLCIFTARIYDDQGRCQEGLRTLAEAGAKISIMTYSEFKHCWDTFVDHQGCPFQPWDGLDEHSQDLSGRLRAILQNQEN

Compound	Potency [1]	Potency [2]	Potency [3]	Potency [4]	Potency [5]	Potency [6]	Potency [7]	Potency [8]	Potency [9]	Potency [10]	outcome [11]
CC(=O)Oc1ccc(/C=C\C(=O)C[C@@H]2O[C@@H](Oc3cc(OC(C)=O)c4c(c3)O[C@@H](c3ccc(OC(C)=O)cc3)CC4=O)[C@H](OC(C)=O)[C@H](OC(C)=O)[C@@H]2OC(C)=O)cc1	inactive	> 46 µM (inactive)	> 46 µM (inactive)	inactive	inactive	inactive	inactive	inactive			
COc1cc(C(=O)O[C@@H]2CC(C)=CC[C@@]3(C)CC[C@](O)(C(C)C)[C@H]23)ccc1O	15.8 µM (active)	> 46 µM (inactive)	> 46 µM (inactive)	inactive		15.8 µM (active)					
CC(=O)O[C@@H]1CC[C@]2(C)[C@H]3CC[C@]4(C)[C@H](C[C@H]5CCCC[C@@]54C(C)=O)[C@@H]3CC(=O)[C@@]2(O)C1	20 µM (active)	> 46 µM (inactive)	> 46 µM (inactive)	inactive	inactive		inactive				
Cc1ccc(C(=O)[C@@H]2[C@@H]3[C@@H](C(=O)[C@@H]4OC[C@H]3O4)[C@@H]3C=Cc4ccccc4N23)cc1	15.8 µM (active)	> 46 µM (inactive)	> 46 µM (inactive)		inactive	10 µM (active)		15.8 µM (active)			
C[C@H]1[C@H](C)CC[C@@]2(C(=O)O)CC[C@]3(C)C(=CC[C@H]4[C@@]5(C)C[C@@H](O)[C@H](O)[C@@](C)(CO)[C@@H]5CC[C@@]43C)[C@@H]12	inactive	> 46 µM (inactive)	> 46 µM (inactive)	inactive	inactive	inactive	inactive	inactive			
C=C1CC[C@@H]2O[C@]2(C)CC[C@@H]2[C@H]1CC2(C)C	15.8 µM (active)	> 46 µM (inactive)	> 46 µM (inactive)	inactive		25.1 µM (active)					
Cc1c(-c2ccccc2)oc2cc(O)ccc2c1=O	0.251 µM (active)	> 46 µM (inactive)	> 46 µM (inactive)			2.51 µM (active)	inactive	0.126 µM (active)	15.8 µM (active)	inactive	inactive
Nc1ccccc1C(=O)C[C@@H](N)C(=O)O	inactive	> 46 µM (inactive)	> 46 µM (inactive)	inactive	inactive	inactive	inactive	inactive			
COc1cc2oc(-c3ccccc3)cc(=O)c2cc1OC	0.2 µM (active)	> 46 µM (inactive)	> 46 µM (inactive)		inactive	inactive	inactive		15.8 µM (active)	inactive	inactive
C[C@H](O)[C@H](O)[C@@H](O)c1cnc2nc(N)[nH]c(=O)c2n1	inactive	> 46 µM (inactive)	> 46 µM (inactive)	inactive	inactive	inactive	inactive	inactive			
Cc1ccc(C[C@H](Cc2nc3ccccc3[nH]2)c2nc3ccccc3[nH]2)cc1	3.98 µM (active)	> 46 µM (inactive)	> 46 µM (inactive)	inactive	inactive	12.6 µM (active)	79.4 nM (active)	5.01 µM (active)			
